The results in this text go back to PubChem BioAssay (NCATS).

The structures appear in SMILES notation. Values joined by “and” are separate entries in the source; they are usually repeats but may differ in a detail not shown here. Identical values can stand only once. Unmarked numbers belong to inactive results. Records with an inconclusive call do not appear. Active and inactive are the calls of the source. Unless noted, calls come from the whole dose curve; as a rule, active = well fitted curve in the direction sought with a large enough effect; inconclusive = small, poorly fitted or top-dose-only effect, or another doubt; inactive = no such curve, though single readings can be large; an effect the other way counts as inactive or inconclusive.

In one assay the test system is PA-1. Briefly: Primary qHTS to identify gynecologic anti-cancer compounds using libraries of approved drugs and bioactive compounds (AID 1345084). Note: % is set by controls: 0 for no effect and ±100 for the full control effect; nearly all actives have a fitted effect of over 55% in size. Conditions: Gynecologic cancer cell panel viability, ATPlite luminescence, 48 h; series mostly up to 57.5 µM. The method in brief:
(§1)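 In this quantitative HTS, cell killing is estimated from loss of ATP-dependent luciferase light. Cells see five compound concentrations over a 48 h exposure.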

The subject of the next assay is SKOV3. The description is as above. Conditions: Gynecologic cancer cell panel viability, ATPlite luminescence, 48 h; series mostly up to 57.5 µM. Put shortly:
as §1

For the next assay, the system named is Tov-21-G. Described as above. Conditions: Gynecologic cancer cell panel viability, ATPlite luminescence, 48 h; series mostly up to 57.5 µM. Put shortly:
as §1

The test system of the next assay is Tov112D. The assay is described as above. Conditions: Gynecologic cancer cell panel viability, ATPlite luminescence, 48 h; series mostly up to 57.5 µM. The method in brief:
as §1

Assay [1] can be described thus: Drug repurposing screens with cells derived from glioblastoma tumor samples (AID 1345199). For activity, negative = cell killing: % is set by controls: 0 for no effect and ±100 for the full control effect. Note: nearly all actives have a fitted effect of over 40% in size. Note: potency is the fitted concentration of half-maximal effect. Conditions: GBM patient neurospheres viability, ATP luminescence, 48 h. The method in brief: (§2)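 Four patient lines of CD133+ GBM neurospheres were screened at several concentrations; hits were retested in those lines plus three slower-growing GBM lines, using 48-hour treatment and ATP-based viability.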

For a further assay, the system named is astro. The assay is described as above. Conditions: viability, ATP luminescence, 48 h; series mostly up to 45.9 µM. The method in brief:
as §2

Assay [2] addresses Nuclear receptor subfamily 1 group I member 2 (Rattus norvegicus) (UniProt Q9R1A7). The assay can be described thus: qHTS assay for small molecule activators of the rat pregnane X receptor (rPXR) signaling pathway (AID 651751; call rule not given here; note: 0% is about no effect). Conditions: rPXR reporter cells, luciferase (One-Glo), 24 h.
A short description of assay [3]: qHTS assay for small molecule activators of the human pregnane X receptor (PXR) signaling pathway (AID 720659; call rule not given here; note: 0% is about no effect).
[4] abbreviates: at 45.9 µM (top of the series), tumour line B.
Where [5] appears, read: at 45.9 µM (top of the series), tumour line D.
The mark [6] stands for this setting: at 46 µM (top of the series), tumour line A.
[7] abbreviates: at 46.1 µM (top of the series), tumour line C.
[8] abbreviates: at 20 µM (top of the series), tumour line C.
Where [9] appears, read: at 21.2 µM (top of the series), tumour line B.
The mark [10] stands for this setting: at 21.2 µM (top of the series), tumour line D.

Chain of Nuclear receptor subfamily 1 group I member 2 (Rattus norvegicus) (Q9R1A7 whole entry, looked up): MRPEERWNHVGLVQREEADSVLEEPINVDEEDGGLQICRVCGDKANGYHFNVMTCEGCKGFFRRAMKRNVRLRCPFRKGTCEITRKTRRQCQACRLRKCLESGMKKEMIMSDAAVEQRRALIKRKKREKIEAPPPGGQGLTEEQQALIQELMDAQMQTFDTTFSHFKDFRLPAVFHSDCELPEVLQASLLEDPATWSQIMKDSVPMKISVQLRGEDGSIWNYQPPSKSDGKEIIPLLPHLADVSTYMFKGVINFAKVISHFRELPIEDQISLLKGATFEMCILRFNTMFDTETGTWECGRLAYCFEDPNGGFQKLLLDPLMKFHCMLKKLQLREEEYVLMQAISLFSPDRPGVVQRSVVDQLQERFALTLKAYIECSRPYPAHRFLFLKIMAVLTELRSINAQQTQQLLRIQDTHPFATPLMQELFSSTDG

`CC(C)(C)NCC(O)c1cc(O)cc(O)c1` (stereo not given): the Potency result in the assay with PA-1, in the assay on SKOV3, in the assay on Tov-21-G, with Tov112D and with astro was “inactive” throughout. The activity, negative = cell killing in assay [1] (setting [4]) is 0.586%; in assay [1] (setting [5]), -16.8%; in assay [1] (setting [6]), -15.6%; in assay [1] (setting [7]), -15.7%.
Turning to `N[C@@H](COP(=O)(O)O)C(=O)O`, the Potency result in the assay on PA-1, in the assay with SKOV3, with Tov-21-G, with Tov112D and in the assay with astro was “inactive” throughout. Further, the activity, negative = cell killing in assay [1] (setting [4]) is -4.31%; in assay [1] (setting [5]) it was -5.04%; in assay [1] (setting [7]), -9.92%.
Turning to `CN=C(NC#N)NCCSCc1nc[nH]c1C`, the Potency result in the assay with PA-1, in the assay with SKOV3, in the assay with Tov-21-G, in the assay on Tov112D and in the assay on astro was “inactive” throughout. Further, the activity, negative = cell killing in assay [1] (setting [4]) was -8.34%; in assay [1] (setting [5]) it was -15.2%; in assay [1] (setting [6]), -11.7%; in assay [1] (setting [7]), -4.17%. The max response in assay [2] was 5.73%.
As to `CCc1c(C)[nH]c2c1C(=O)C(CN1CCOCC1)CC2` (stereo not given), the Potency entry in the assay with PA-1, with SKOV3, with Tov-21-G, in the assay on Tov112D and in the assay with astro was “inactive” throughout. Besides, the activity, negative = cell killing in assay [1] (setting [8]) is -3.97%; in assay [1] (setting [9]) it was -15.8%; in assay [1] (setting [10]), 1.91%.
With `Cc1nc2c([nH]1)c(=O)n(C)c(=O)n2Cc1ccco1`, the Potency entry in the assay with PA-1, in the assay on SKOV3, with Tov-21-G, with Tov112D and in the assay on astro was “inactive” throughout. Further, the figures for the activity, negative = cell killing in assay [1] (setting [4]), in assay [1] (setting [5]) and in assay [1] (setting [7]) were -4.62%, -3.2% and -11.8%, respectively.
In the case of `CCCN1C[C@H](CSC)C[C@@H]2c3cccc4[nH]cc(c34)C[C@H]21`, the Potency entry in the assay with PA-1, in the assay with SKOV3, with Tov-21-G, in the assay on Tov112D and with astro was “inactive” in each case. Moreover, the activity, negative = cell killing was -27.2% in assay [1] (setting [4]) and 15.8% in assay [1] (setting [7]). Moreover, in assay [1] (tumour line A), the Potency is 7.94 µM (active).
With `CCCNC(C)C(=O)Nc1ccccc1C` (stereo not given), the Potency result in the assay with PA-1, with SKOV3, in the assay on Tov-21-G, with Tov112D and in the assay with astro was “inactive” in each case. In addition, the activity, negative = cell killing in assay [1] (setting [4]) is -20%; in assay [1] (setting [5]) it was -8.5%; in assay [1] (setting [7]) it was -15.8%.
Take `NS(=O)(=O)c1cc2c(cc1Cl)NC(C1CC3C=CC1C3)NS2(=O)=O` (stereo not given): the Potency entry in the assay on PA-1, with SKOV3, in the assay on Tov-21-G, in the assay with Tov112D and with astro was “inactive” throughout. Further, the activity, negative = cell killing in assay [1] (setting [4]) is 0.786%; in assay [1] (setting [5]) it was 7.03%; in assay [1] (setting [6]), -11.5%; in assay [1] (setting [7]), -5.22%.
With `Brc1c(NC2=NCCN2)ccc2nccnc12`, the Potency entry in the assay with PA-1, in the assay on SKOV3, in the assay with Tov-21-G, in the assay with Tov112D and with astro was “inactive” throughout. Also, the activity, negative = cell killing is -5.79% in assay [1] (setting [4]), -4.16% in assay [1] (setting [5]) and 4.36% in assay [1] (setting [7]).
Turning to `COCCOC(=O)C1=C(C)NC(C)=C(C(=O)OC(C)C)C1c1cccc([N+](=O)[O-])c1` (stereo not given), the Potency result with PA-1, with SKOV3, with Tov-21-G, with Tov112D and in the assay with astro was “inactive” throughout. The activity, negative = cell killing is -4.05% in assay [1] (setting [4]) and -1.16% in assay [1] (setting [7]). For the same molecule, the Potency in assay [1] (tumour line A) was 14.1 µM (active).
With `C[N+](C)(C)CCCCCCCCCC[N+](C)(C)C`, the Potency entry in the assay on PA-1, in the assay on SKOV3, in the assay with Tov-21-G, in the assay with Tov112D and with astro was “inactive” in each case. Besides, the activity, negative = cell killing in assay [1] (setting [4]) is -8.43%; in assay [1] (setting [5]), -24.4%; in assay [1] (setting [6]) it was -24.5%; in assay [1] (setting [7]), -2.46%.
Turning to `CO[C@@]1(NC(=O)CSCC#N)C(=O)N2C(C(=O)O)=C(CSc3nnnn3C)CS[C@@H]21`, the Potency result in the assay on PA-1, with SKOV3, with Tov-21-G, in the assay with Tov112D and in the assay with astro was “inactive” throughout. The results for the activity, negative = cell killing in assay [1] (setting [4]), in assay [1] (setting [5]) and in assay [1] (setting [6]) were -13.1%, -14.3% and -28.8%, respectively.
On to `NC(Cc1ccc(Cl)cc1)C(=O)O` (stereo not given), for which the activity change, negative = cytotoxicity was -4.76% [at 0.462 µM] in the assay with PA-1, 0.0141% [at 0.462 µM] in the assay on SKOV3, 11.9% [at 0.462 µM] with Tov-21-G and 2.14% [at 0.462 µM] with Tov112D. Besides, the activity, negative = cell killing in assay [1] (setting [4]) was -4.29%; in assay [1] (setting [5]) it was -0.449%; in assay [1] (setting [6]) it was -31.7%; in assay [1] (setting [7]), 0.887%. For the same molecule, in the assay with astro, the Potency result was “inactive”.
As to `NC(=O)c1cn(Cc2c(F)cccc2F)nn1`, the Potency result in the assay on PA-1, in the assay with SKOV3, in the assay on Tov-21-G, with Tov112D and with astro was “inactive” throughout. Also, the activity, negative = cell killing is -2.3% in assay [1] (setting [4]), -3.04% in assay [1] (setting [5]), -26.2% in assay [1] (setting [6]) and -19.6% in assay [1] (setting [7]).
Take `CCCCNC(=O)NS(=O)(=O)c1ccc(C)cc1`: the Potency entry in the assay with PA-1, with SKOV3, in the assay with Tov-21-G, with Tov112D and in the assay with astro was “inactive” each time. Further, the activity, negative = cell killing is -7.32% in assay [1] (setting [4]), -11.9% in assay [1] (setting [5]), -4.33% in assay [1] (setting [6]) and 8.27% in assay [1] (setting [7]). Also, in assay [2], the max response is -1.54% and 0.831%. In addition, the molecule was classed as inactive in assay [3].
On to `CC[N+](C)(C)c1cccc(O)c1`, for which the Potency result with PA-1, in the assay with SKOV3, with Tov-21-G, with Tov112D and in the assay on astro was “inactive” each time. Moreover, the activity, negative = cell killing in assay [1] (setting [8]) was -0.675%; in assay [1] (setting [9]) it was -16.9%; in assay [1] (setting [10]), -14.7%; in assay [1] (at 21.3 µM (top of the series), tumour line A), -22.7%.
For `CCN(CC)CCOCCOC(=O)C1(c2ccccc2)CCCC1`, the Potency entry in the assay with PA-1, in the assay on SKOV3, with Tov-21-G and in the assay with Tov112D was “inactive” in each case. For the same molecule, the activity, negative = cell killing in assay [1] (setting [7]) was -28.4%. Moreover, the Potency in assay [1] (tumour line A) is 2.24 µM (active); in assay [1] (tumour line D) it was 12.6 µM (active); in the assay with astro, 35.5 µM (active).
As to `Cc1nc2sccn2c(=O)c1CCN1CCC(=C(c2ccc(F)cc2)c2ccc(F)cc2)CC1`, the Potency result with PA-1, in the assay with SKOV3, with Tov-21-G and in the assay with Tov112D was “inactive” throughout. Also, in the assay with astro, the Potency was 20 µM (active).
On to `CN(C)[C@@H]1C(=O)C(C(N)=O)=C(O)[C@@]2(O)C(=O)C3=C(O)c4c(O)ccc(Cl)c4[C@@H](O)[C@H]3C[C@@H]12`, for which the Potency entry with PA-1, in the assay with SKOV3, in the assay with Tov-21-G, in the assay on Tov112D and in the assay on astro was “inactive” throughout. The activity, negative = cell killing in assay [1] (setting [4]) is -11.7%; in assay [1] (setting [5]), -27%; in assay [1] (setting [7]), -29.4%.
